Source: PubChem (National Center for Advancing Translational Sciences (NCATS))
TRPML1 inh: qHTS for Inhibitors of the Human Mucolipin Transient Receptor Potential 1 (TRPML1) | Mucolipin-1 (Homo sapiens), Q9GZU1 | TRPML1-inducible cells, Ca2+ dye fluorescence, FDSS; hits give low values; inhibition of EC80 agonist-evoked calcium signal | activity change, negative = inhibition, % (test concentration not listed) | hit rate 0.02% among 390,000 | AID 624415, 2012; in the data active means activity change below about -50%; inconclusive means between about -30% and that limit;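 further: stimulus is agonist 54-4 at its EC80 concentration; on the % scale 0 is the no-effect control and ±100 the full control effect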
Target sequence (Q9GZU1 whole entry, looked up): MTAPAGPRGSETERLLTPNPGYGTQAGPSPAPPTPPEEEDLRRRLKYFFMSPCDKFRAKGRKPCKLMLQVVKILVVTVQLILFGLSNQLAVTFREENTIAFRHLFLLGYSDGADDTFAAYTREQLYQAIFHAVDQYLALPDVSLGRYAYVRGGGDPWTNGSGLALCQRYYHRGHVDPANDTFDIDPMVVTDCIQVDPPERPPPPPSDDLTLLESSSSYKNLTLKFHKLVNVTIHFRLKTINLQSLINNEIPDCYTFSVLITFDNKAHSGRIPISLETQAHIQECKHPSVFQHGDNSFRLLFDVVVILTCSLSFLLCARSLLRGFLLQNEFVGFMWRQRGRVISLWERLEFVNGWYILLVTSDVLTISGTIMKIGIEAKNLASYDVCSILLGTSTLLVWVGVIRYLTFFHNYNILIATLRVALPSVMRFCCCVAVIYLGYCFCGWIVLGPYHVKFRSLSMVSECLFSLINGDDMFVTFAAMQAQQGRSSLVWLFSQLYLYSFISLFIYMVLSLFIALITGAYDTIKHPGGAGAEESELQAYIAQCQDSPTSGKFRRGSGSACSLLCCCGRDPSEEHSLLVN
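TRPML1-DL cells, Tet-induced overnight (~16 h, 37 °C) at 1,500 cells/well, were loaded with Ca8 no-wash dye plus quencher for 45-90 min at room temperature. Compounds were pinned during FDSS kinetic reading; agonist 54-4 at EC80 (4 uM final) then added.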
GLP-1R inv ag: qHTS of GLP-1 Receptor Inverse Agonists (Inhibition Mode); Glucagon-like peptide 1 receptor (Homo sapiens), P43220; HEK293 GLP-1R CRE-luciferase, luminescence, 24 h; GLP-1R form is constitutively active; Potency, µM (series often up to 38.3 µM), for the others: at the highest dose activity change, negative = inhibition, hits mostly inhibitors; hit rate 1.6% among 410,000; AID 624417, 2012; further: potency means the concentration at half of the fitted maximal effect; on the % scale 0 is the no-effect control and ±100 the full control effect; nearly all actives have a fitted effect of over 55% in size
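Constitutively active GLP-1R drives a cAMP-responsive luciferase in stably transfected HEK293 cells; test compounds are added after overnight (12 h) attachment and left 24 hr, and signal loss in luminescence marks inhibition.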
GLP1R ag: qHTS of GLP-1 Receptor Agonists; Glucagon-like peptide 1 receptor (Homo sapiens), P43220; HEK293 GLP-1R CRE-luciferase, luminescence, 4-6 h; cells express a hypersensitive GLP-1R form; Potency, µM (doses to about 45.6 µM), inactives show top-dose activation, usual class: activators; hit rate 0.007% among 380,000; AID 624172, 2012; further: potency means the concentration at half of the fitted maximal effect; % of control where 0% means no effect
TRPML1 agonist: qHTS for Agonists of the Human Mucolipin Transient Receptor Potential 1 (TRPML1); Mucolipin-1 (Homo sapiens), Q9GZU1; activation, % (test concentration not listed); hit rate 0.12% among 410,000; TRPML1-expressing cells, Ca2+ dye fluorescence, FDSS; AID 624414, 2012; in the data active means activation above about 50%; inconclusive means mostly about 30% to 49%; further: 0% is about no effect
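TRPML1-DL cells, Tet-induced overnight (~16 h, 37 degrees C), loaded 45-90 min at room temperature with Ca8 no-wash calcium dye plus quencher. FDSS fluorescence: 10 s baseline, compound pin-transfer, 110 s agonist read, then EC80 54-4 (4uM final) and 110 s antagonist read.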
HEK293 tox: qHTS of GLP-1 Receptor Inverse Agonists: Cytotox Screen. hit rate 0.13% among 410,000. HEK293 cAMP-luciferase reporter cells, luminescence, 24 h. Potency, µM (top dose mostly 38.3 µM), for inactives: at the highest dose activity change, negative = inhibition, most hits filed as inhibitors;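 further: loss of luciferase light is scored as toxicity; potency means the concentration at half of the fitted maximal effect; on the % scale 0 is the no-effect control and ±100 the full control effect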
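Step one: seed cells (200 cells/uL, DMEM with 10% Nu serum, 1% pen-strep). Step two: 12-hour incubation at 37 deg C. Step three: pin 23 nL compound, incubate 24 hr. Step four: add luciferase reagent, read luminescence 12 min later.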
* hit, by the source's call; i = inactive; ? = inconclusive; / = not tested or not shown. An excerpt weighted towards active compounds, which were near 1.8% of everything screened. Unless noted, the call rests on the fitted dose curve; in most records, active means well fitted curve in the direction sought with a large enough effect; inconclusive means small, poorly fitted or top-dose-only effect, or another doubt; inactive means no such curve, though single readings can be large; an effect the other way counts as inactive or inconclusive.

SMILES	TRPML1 inh	GLP-1R inv ag	GLP1R ag	TRPML1 agonist	HEK293 tox
CCN(CCCNC(=O)c1ccc(Sc2ccc(Cl)cc2)c(NC(C)=O)c1)c1cccc(C)c1	-3.8	-2.9%	/	-0.3	3.7%
COc1ccc(C(=O)Nc2ccccc2-c2ccccc2)cc1Cl	11.4	?	12.8%	1.3	-3.0%
Cc1cc(C)cc(OCC(=O)N(Cc2cccs2)c2ccc(Cl)cc2)c1	-17.4	10µM*	/	0.4	-6.8%
Cc1cccc(C)c1NC(=O)c1sc(-n2nc(C)c(Cc3ccccc3)c2C)nc1C	13.5	4.0%	/	0.2	-0.9%
CC(C)c1ccc(NC(=O)C2CCCN(S(=O)(=O)c3cccc4nsnc34)C2)cc1 (configuration not stated)	15.2	-7.5%	0.1%	-0.7	0.5%
O=C(Nc1ccc(Cl)c(Cl)c1)c1cc(S(=O)(=O)N2CCN(c3cccc(Cl)c3)CC2)ccc1F	-0.7	?	/	1.3	4.3%
COc1ccc2c(c1)c1c(c(=O)n(-c3cc(Cl)ccc3C)c(=O)n1CC(=O)N1CCCC1)n2C	-4.9	2.1%	1.1%	-0.2	-6.2%
CCN1CCN(C2=CC3=CC(=C(C#N)C#N)CCC3CC2)CC1 (configuration not stated)	-7.3	1.0%	-5.0%	95.6*	58.1%
O=C(Nc1cccc(Cl)c1)Nc1cc(S(=O)(=O)N2CCCCC2)ccc1Cl	0.9	2.82µM*	2.0%	0.1	-29.6%
C=C[C@@]1(C)CC(=O)[C@]2(O)[C@@]3(C)[C@@H](O)CCC(C)(C)[C@@H]3[C@H](OC(C)=O)[C@H](O)[C@@]2(C)O1	5.5	166.5%	7.94µM*	-0.1	-11.4%
Cc1ccc(-c2csc(N3CCC[C@@H]3C(=O)NCCn3c(C(F)(F)F)nc4ccccc43)n2)cc1	67.4	?	-4.9%	1.1	-4.6%
CC(C)=C1C(=O)NN(c2cccc(Cl)c2)C1=O	-5.8	10µM*	-0.4%	-0.6	-6.8%
Cc1ccc(S(=O)(=O)N2CCCCC2)cc1C(=O)OC(C)C(=O)NCC1CCCCC1 (configuration not stated)	10.1	7.08µM*	6.1%	0.2	-4.0%
O=C(CNc1ccc(Br)cc1)Nc1ccc(S(=O)(=O)N2CCCC2)cc1	-16.9	10µM*	-15.1%	-0.4	-27.4%
O=[N+]([O-])c1ccc(/C=N/N=C/c2ccc([N+](=O)[O-])o2)o1	5.4	?	14.1%	-0.5	10µM*
CCOC(=O)C1CCCN(C(=O)c2ccc(NC(=O)c3nsc4ccccc34)cc2)C1 (configuration not stated)	18.6	16.3%	/	1.5	-0.5%
C[C@H](CO)N1C[C@H](C)[C@@H](CN(C)S(=O)(=O)c2ccccc2)OCCCC[C@H](C)Oc2ccc(NC(=O)CCC(F)(F)F)cc2C1=O	15.3	-0.4%	-1.9%	-1.0	-6.4%
CCN(CCNCC(O)COCc1ccc(Cl)cc1)c1cccc(C)c1 (configuration not stated)	-15.7	10µM*	0.1%	0.4	?
Cn1nc(C(C)(C)C)c(NC(=O)c2cccs2)c1C(C)(C)C	-17.5	2.0%	-3.7%	77.9*	-1.2%
CCCCSCCCNC(=O)c1c[nH]c2ccc(S(=O)(=O)Nc3cccc(OC)c3)cc2c1=O	-21.7	6.4%	/	2.6	-0.3%
O=C1CC(=O)OC(c2ccc([N+](=O)[O-])cc2)O1	5.2	?	-13.7%	11.2	5.01µM*
Cc1ccc(NC(=O)C(OC(=O)c2ccc(O)cc2)c2ccccc2)cc1Cl (configuration not stated)	-2.1	1.3%	-4.0%	0.7	-1.1%
CC(C)C[C@H](CO)N(Cc1ccccc1)S(=O)(=O)N(Cc1ccccc1)[C@@H](CO)CC(C)C	-4.1	5.62µM*	-1.4%	3.1	?
O=C(Cc1cccc(C(F)(F)F)c1)Nc1ccc(S(=O)(=O)N2CCCC2)cc1	-6.9	?	-2.1%	-1.1	-22.7%
O=S(=O)(c1cccs1)N1CN(Cc2ccccc2)c2nc3ccccc3nc21	-3.8	?	0.0%	0.8	-1.1%
SMILES	TRPML1 inh	GLP-1R inv ag	GLP1R ag	TRPML1 agonist	HEK293 tox
O=C(NCc1ccc(F)cc1)c1ccc2c(c1)nc1n2CCCCC1	-3.9	4.1%	/	-0.5	21.4%
COc1ccc(C(CNC(=O)COc2ccc(Br)cc2F)N2CCCC2)cc1 (configuration not stated)	17.3	12.6µM*	5.4%	1.6	8.5%
Cc1ccc(-c2nn(-c3cccc(F)c3)cc2CN2CCN(c3ccccn3)CC2)o1	5.6	10µM*	-0.9%	2.3	5.3%
CC(=O)N1CCN(c2ccc(NCc3ccccc3)cc2)CC1	-7.7	0.0%	4.0%	-1.0	-13.7%
CC(=O)OCCn1c2nc(=O)[nH]c(=O)c-2nc2cc(C)c(C)cc21	-22.2	12.2%	-4.7%	117.4*	i
COc1cccc(C2c3[nH]c4ccccc4c3C[C@H]3C(=O)N(C4CCN(Cc5ccccc5)CC4)CC(=O)N23)c1 (some centres not stated)	/	2µM*	-3.0%	/	-16.5%
Cc1cc(C(=O)NNC(=O)c2c(-c3c(Cl)cccc3Cl)noc2C)no1	13.7	-11.3%	-9.1%	-0.2	-14.1%
Cc1nn(C(C)C(=O)NCc2ccco2)c(C)c1[N+](=O)[O-] (configuration not stated)	-9.2	5.0%	2.0%	-0.9	9.0%
O=C(CN1C(=O)c2cccc3cccc(c23)C1=O)N1CCCCCC1	2.0	7.94µM*	-1.8%	-0.3	-12.2%
COc1cc(C(=O)Oc2ccccc2/C=N/NC(=O)c2ccc(Cl)cc2Cl)cc(OC)c1OC	15.2	2.24µM*	1.6%	2.1	-35.4%
CC(NC(=O)C(Cc1ccccc1)n1cccc1)c1ccccc1 (configuration not stated)	25.1	11.2µM*	6.0%	-0.8	1.5%
O=C(NC(=S)Nc1nc2ccccc2s1)c1cccs1	0.4	0.9%	-5.1%	-0.2	2.51µM*
Cc1occc1-c1nnc(SCC(=O)NC2CCCC2)n1-c1ccccc1	-2.5	11.2µM*	0.4%	-0.8	-3.6%
O=C(NCc1cccs1)Nc1cc(Cl)ccc1Cl	10.1	?	32.1%	-0.3	10µM*
CCNC(=S)N/N=C/c1cccc(OCc2c(F)cccc2Cl)c1	-1.0	10µM*	5.9%	2.2	?
O=C(N/N=C/c1ccc(OC(F)F)cc1OC(F)F)NC1CCCCC1	-0.3	4.47µM*	22.9%	0.8	-7.9%
COc1cccc(NC(=O)c2c(N3CCCC3=O)c3cc(C)ccc3n2C)c1	12.4	-13.6%	13.4%	0.9	-7.5%
c1cc2c3c(c1)CCC[N+]3(C1CCCCC1)CCC2	/	/	/	0.2	/
